# What was measured:
# Actin, cytoplasmic 1 = Actin, cytoplasmic 1 (UniProt P60709); assay: cross-linking mass spectrometry
# [1] = biological target: DNA replication licensing factor MCM5 (UniProt P33992); assay: cross-linking mass spectrometry
# [2] = biological target: Acidic leucine-rich nuclear phosphoprotein 32 family member B (UniProt Q92688); assay: cross-link between two proteins; cross-linking mass spectrometry
# Ankyrin-1 = Ankyrin-1 (UniProt P16157); assay: as above
# [3] = biological target: Centrosomal protein of 85 kDa (UniProt Q6P2H3); assay: as above
# [4] = biological target: Heterogeneous nuclear ribonucleoprotein K (UniProt P61978); assay: as above
# Filamin-C = Filamin-C (UniProt Q14315); assay: as above
# [5] = biological target: Heterogeneous nuclear ribonucleoprotein A/B (UniProt Q99729); assay: as above
# [6] = biological target: Heterogeneous nuclear ribonucleoprotein M (UniProt P52272); assay: as above
# [7] = biological target: Leucine--tRNA ligase, cytoplasmic (UniProt Q9P2J5); assay: as above
# Plastin-1 = Plastin-1 (UniProt Q14651); assay: as above
# [8] = biological target: Platelet-activating factor acetylhydrolase IB subunit alpha1 (UniProt Q15102); assay: as above
# [9] = biological target: Splicing factor 3B subunit 3 (UniProt Q15393); assay: as above
# Tubulin alpha-4A chain = Tubulin alpha-4A chain (UniProt P68366); assay: as above
# Tubulin beta-2B chain = Tubulin beta-2B chain (UniProt Q9BVA1); assay: as above
# Tubulin beta-4B chain = Tubulin beta-4B chain (UniProt P68371); assay: as above
# Zincore component SEPHS1 = Zincore component SEPHS1 (UniProt P49903); assay: as above
# [10] = biological target: Heterogeneous nuclear ribonucleoproteins C1/C2 (UniProt P07910); assay: cross-link between two proteins; affinity purification or IP with mass spectrometry; cross-linking mass spectrometry
# [11] = biological target: Heterogeneous nuclear ribonucleoprotein F (UniProt P52597); assay: as above
# [12] = biological target: RNA binding motif protein, X-linked-like-1 (UniProt Q96E39); assay: as above
substance,measurement,setting,value
"Formin-like protein 1, O95466",listed as a hit,"Actin, cytoplasmic 1",yes
"DNA replication licensing factor MCM4, P33991",listed as a hit,[1],yes
"Acidic leucine-rich nuclear phosphoprotein 32 family member A, P39687",listed as a hit,[2],yes
"Spectrin alpha chain, erythrocytic 1, P02549",listed as a hit,Ankyrin-1,yes
"Heat shock protein HSP 90-beta, P08238",listed as a hit,[3],yes
same,listed as a hit,[4],yes
"Filamin-B, O75369",listed as a hit,Filamin-C,yes
"Heterogeneous nuclear ribonucleoprotein A1, P09651",listed as a hit,[5],yes
"Matrin-3, P43243",listed as a hit,[6],yes
"Isoleucine--tRNA ligase, cytoplasmic, P41252",listed as a hit,[7],yes
"Plastin-2, P13796",listed as a hit,Plastin-1,yes
"Platelet-activating factor acetylhydrolase IB subunit alpha2, P68402",listed as a hit,[8],yes
"Splicing factor 3B subunit 2, Q13435",listed as a hit,[9],yes
"Stathmin, P16949",listed as a hit,Tubulin alpha-4A chain,yes
"Tubulin alpha-1C chain, Q9BQE3",listed as a hit,Tubulin beta-2B chain,yes
"Elongation factor 1-alpha 1, P68104",listed as a hit,Tubulin beta-4B chain,yes
"Heterogeneous nuclear ribonucleoprotein D-like, O14979",listed as a hit,Zincore component SEPHS1,yes
same,listed as a hit,[10],yes
"Heterogeneous nuclear ribonucleoproteins C1/C2, P07910",listed as a hit,[11],yes
same,listed as a hit,[12],yes

# Reference: article PMC12350791
